Screens from PubChem.
GPR32 ag – GPR32 (DRV1) agonism, beta-arrestin recruitment. O75388. hit rate 2.5% among 48,000. CHO-K1 GPR32 beta-arrestin PathHunter luminescence, 90 min; zero percent set by DMSO-only wells. activation, % at 76.9 µM;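 active = activation of at least 60% and not above a set upper limit, about 1 call in 100 departs from these limits; inconclusive = activation of 40% to 60%, or above that upper limit; inactive = activation under 40%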; note: 0% is about no effect
Target sequence (O75388 whole entry, looked up): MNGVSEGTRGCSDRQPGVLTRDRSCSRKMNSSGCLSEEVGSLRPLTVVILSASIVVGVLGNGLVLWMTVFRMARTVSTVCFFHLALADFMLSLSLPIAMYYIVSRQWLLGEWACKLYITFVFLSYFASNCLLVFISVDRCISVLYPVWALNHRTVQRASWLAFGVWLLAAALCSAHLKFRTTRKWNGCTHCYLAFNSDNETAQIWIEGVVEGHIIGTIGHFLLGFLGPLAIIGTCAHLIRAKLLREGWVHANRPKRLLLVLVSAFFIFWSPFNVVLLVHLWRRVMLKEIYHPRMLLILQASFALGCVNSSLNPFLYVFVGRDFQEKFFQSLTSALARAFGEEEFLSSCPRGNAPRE
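GPR32 activation in stably transfected CHO-K1 cells, detected as beta-arrestin recruitment by enzyme-fragment complementation. Compound exposure: 90 min, 37 °C.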
HTT prom inh – HTT promoter inhibition; HEK293 HTT promoter firefly luciferase reporter, 24 h; Potency, µM (doses to about 57.5 µM), for inactives: top-dose activity change, negative = inhibition, hits mostly inhibitors; hit rate 0.93% among 48,000; AID 1508623; note: potency is the fitted concentration of half-maximal effect; nearly all actives have a fitted effect of over 50% in size
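HEK293 luciferase promoter-reporter cells (2,500/well) plated 24 h, then compounds added at up to 57.5 uM final for 24 h at 37 °C. Firefly luminescence by Dual-Glo, normalized to vehicle (0%) and zero RLU (-100%).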
HTT-AS act – activators of huntingtin-antisense promoter activity. HEK293 HTT-AS promoter firefly luciferase reporter, 24 h; response scale: percent change from vehicle, -100% = no light. hit rate 0.24% among 48,000. Potency, µM (series often up to 57.5 µM), for inactives: at the highest dose activity change, positive = activation, most hits filed as activators; note: potency is the fitted concentration of half-maximal effect; nearly all actives have a fitted effect of over 55% in size
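Firefly luciferase signal from promoter-reporter HEK293 cells was scaled between vehicle (0%) and zero RLU (-100%). Compounds were tested at final concentrations of up to 57.5 uM over 24 h at 37 degrees C. PTC124 at 50 uM final served as control inhibitor.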
* = called active by the depositor; ? = inconclusive; . = no result shown; ! = not active in a repeat; [ ] = another dose, or the depositor's remark. This is a sample that favours compounds with a hit; in the whole collection about 3.7% have one here. Unless noted, calls come from the whole dose curve; as a rule, active = well fitted curve in the direction sought with a large enough effect; inconclusive = small, poorly fitted or top-dose-only effect, or another doubt; inactive = no such curve, though single readings can be large; an effect the other way counts as inactive or inconclusive.

SMILES	GPR32 ag	HTT prom inh	HTT-AS act
CCOC(=O)c1ccc(NC(=O)CSc2nc3c(cc2C#N)N2CCC3CC2)cc1	13	-27%	-20%
CC(CC(C(N)=O)(c1ccccc1)c1ccccc1)N(C)C (configuration not stated)	12	8%	3%
CSCC[C@@H](NC(=O)[C@@H](Cc1ccccc1)NC(=O)CNC(=O)CNC(=O)[C@@H](N)Cc1ccc(O)cc1)C(=O)O	.	7%	2%
C1=C2CCCN[C@H]2[C@@H]2C[C@H]1[C@@H]1CCCCN1C2	.	3%	-6%
CCCCCCCCCC(CC)c1ccc(S(=O)(=O)O)cc1 (configuration not stated)	101*	12%[116 µM]	-17%[116 µM]
O=C(O)c1nn(Cc2ccc(Cl)cc2Cl)c2ccccc12	64*!	6%	-7%
Cc1oc2cc3oc(=O)c(CCC(=O)N4CCCCC4)c(C)c3cc2c1C	87*	.	.
O=C(CCc1nc(C2=CCN(Cc3cccc(Cl)c3)CC2)no1)Nc1ccccc1F	70*	-33%	-13%
CCNC(=O)C[C@@H]1N=C(c2ccc(Cl)cc2)c2cc(OC)ccc2-n2c(C)nnc21	.	-5%	-18%
Cc1cc(NC(=O)c2cccn(Cc3cccc(Cl)c3)c2=O)no1	0	-9%	-14%
CC(=O)OC1(c2ccccc2)CCN(CCc2ccccc2)CC1	85*	-22%[116 µM]	-20%[116 µM]
COc1ccc(NC(=O)c2cccn(Cc3ccc(Cl)cc3)c2=O)c(OC)c1	38	13µM*	-50%
CCC(C)(C)c1ccc(O)cc1	?	9%	3%
Cc1ccccc1-n1c(/C=C/c2ccc(O)cc2)nc2ccccc2c1=O	-34	?	-50%
Cc1sc2c(c1C)C(c1ccc(Cl)cc1)=N[C@@H](CC(=O)Nc1ccc(O)cc1)c1nnc(C)n1-2	.	71%	.
N#Cc1cccc(NC(=O)CSc2nc3c(cc2C#N)N2CCC3CC2)c1	21	41%	?
CCOc1ccc(NC(=O)c2cccn(Cc3cccc(Cl)c3)c2=O)cc1	8	16µM*	-34%
N#Cc1cc2c(nc1SCC(=O)Nc1ccc(OC(F)(F)F)cc1)C1CCN2CC1	15	28µM*	-51%
O=c1[nH]c2ccc(Cl)cc2c(N[C@@H]2CN3CCC2CC3)c1-c1nc2ccccc2[nH]1	.	?	-14%
CCN1CCN(C(=O)Cc2ccc(Nc3ncc(F)c(Nc4ccc(C(=O)Nc5ccccc5Cl)cc4)n3)cc2)CC1	.	4%	-12%
COc1ccc2c(c1)CN(C)CC2c1ccc(Cl)c(Cl)c1 (configuration not stated)	.	-6%	-15%
C[C@@H]1O[C@@H](O[C@H]2C[C@@H](O)[C@]3(CO)[C@H]4[C@H](O)C[C@]5(C)[C@@H](C6=CC(=O)OC6)CC[C@]5(O)[C@@H]4CC[C@]3(O)C2)[C@H](O)[C@H](O)[C@H]1O	65*!	?	?
Cc1ccccc1-n1c(Cn2ncc3c(N)ncnc32)nc2cccc(C)c2c1=O	.	-16%	-25%
Cc1ccc(-n2c(/C=C\c3ccc(F)c(F)c3)nc3ccccc3c2=O)c(C)c1	20	7.1µM*	-32%
C[C@@]12OC(=O)[C@]1([C@@H](O)[C@@H]1C=CCCC1)NC(=O)[C@H]2CCCl	.	?	-60%
SMILES	GPR32 ag	HTT prom inh	HTT-AS act
O=C(Nc1ccncc1)C(=O)c1cn(Cc2ccc(Cl)cc2)c2ccccc12	.	-10%	-18%
c1ccc(CCCN2CCN(CCOC(c3ccccc3)c3ccccc3)CC2)cc1	-20	?	-29%
O=C(CCl)c1ccc(Cl)cc1Cl	-56	0%	-8%
C[C@]12CC[C@H]3[C@@H](CCC4=CC(=O)CC[C@@]43C)[C@H]1CC[C@H]2O	.	-6%	-16%
COc1ccc(NC(C)=O)cc1NC(=O)c1cccn(Cc2ccccc2)c1=O	-6	-12%	10%
C[C@]12CC[C@H]3[C@@H](CCC4=CC(=O)CC[C@@]43C)[C@H]1CC[C@H]2OC(=O)CCC1CCCC1	.	-3%	-8%
COc1ccc(NC(=O)CCc2nc(C3=CCN(Cc4cccc(C)c4)CC3)no2)c(OC)c1	15	-11%	4%
CC(C)(C)CC(C)(C)c1ccc(O)cc1	116*!	-6%	-11%
CN1[C@H]2CC(O)C[C@H]1[C@H]1O[C@H]12 (some centres not stated)	.	?	-54%
O=C(Nc1ccc(Br)cc1)c1cc(Br)cc(Br)c1O	82*	25%	11%
CCC(OC(C)=O)C(CC(C)NC)(c1ccccc1)c1ccccc1 (configuration not stated)	85*	-27%[116 µM]	-28%[116 µM]
O=C(Nc1ccc(Br)cc1C(=O)c1ccccc1)c1ccccc1	-9	-1%	-11%
c1ccc2c(CN3CCNCC3)cccc2c1	.	2%	-10%
N#Cc1cc2c(nc1SCC(=O)Nc1cccc(C(F)(F)F)c1)C1CCN2CC1	64*	?	-47%
CCNC(=O)CC1N=C(c2ccc(Cl)cc2)c2cc(OC)ccc2-n2c(C)nnc21 (configuration not stated)	.	-12%	-25%
C[C@H]1O[C@@H](O[C@H]2[C@@H](O)C[C@H](O[C@H]3[C@@H](O)C[C@H](O[C@H]4CC[C@@]5(C)[C@H](CC[C@@H]6[C@@H]5CC[C@]5(C)[C@@H](C7=CC(=O)OC7)CC[C@]65O)C4)O[C@@H]3C)O[C@@H]2C)C[C@H](O)[C@@H]1O	?	-39%	?
CC1(N2CCC(n3c([C@@H]4CCCNC4)nc4ccccc43)CC2)CCCCCCC1	.	-3%	-17%
